Data on 92 molecules can be found in PubChem BioAssay AID583 (Sanford-Burnham Center for Chemical Genomics, 2007).

Molecules are shown by their SMILES. “And” between values parts separate entries of the source, which are not always exact repeats. Identical values can stand only once. The campaign covered roughly 140,000 compounds. About 80 (0.06%) were called active. This is one part of a sample in which actives are shown more often than they occur. Cut-off read from the data, not from the text of the source: active = displacement above about 50%; inactive = the rest.

Heat shock 70 kDa protein 1A (Homo sapiens), sequence (P0DMV8 whole entry, looked up): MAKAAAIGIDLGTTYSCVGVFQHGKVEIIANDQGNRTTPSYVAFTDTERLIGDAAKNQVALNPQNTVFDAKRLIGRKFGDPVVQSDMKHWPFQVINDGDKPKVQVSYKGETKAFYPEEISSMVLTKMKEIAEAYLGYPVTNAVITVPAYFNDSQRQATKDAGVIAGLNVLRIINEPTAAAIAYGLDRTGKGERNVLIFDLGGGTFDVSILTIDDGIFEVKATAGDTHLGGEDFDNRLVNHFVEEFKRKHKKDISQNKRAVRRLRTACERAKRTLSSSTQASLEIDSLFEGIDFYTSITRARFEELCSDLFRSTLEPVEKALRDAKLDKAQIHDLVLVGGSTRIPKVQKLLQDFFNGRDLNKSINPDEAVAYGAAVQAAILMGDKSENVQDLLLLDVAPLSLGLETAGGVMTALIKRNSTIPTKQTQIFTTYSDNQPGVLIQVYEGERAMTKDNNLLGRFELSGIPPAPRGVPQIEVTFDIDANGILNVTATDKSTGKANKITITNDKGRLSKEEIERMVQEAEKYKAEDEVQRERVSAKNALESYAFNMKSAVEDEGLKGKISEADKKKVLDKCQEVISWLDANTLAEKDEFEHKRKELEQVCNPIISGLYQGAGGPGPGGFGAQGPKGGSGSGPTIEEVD

This assay addresses Heat shock 70 kDa protein 1A (Homo sapiens) (UniProt P0DMV8). The experiment in a line: small molecules displacing fluorescent ligand from Hsp70 – biochemical, fluorescence polarization, primary screen (AID 583).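 Note: plate controls were vehicle for no effect and reference ligand for full effect.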 The conditions noted are these: Hsp70 fluorescence polarization probe displacement, mP; at 20 µM; active compounds read high.
As to `Cc1oc(-c2ccc(Cl)cc2)nc1CN1CCCC(C(=O)NCc2ccco2)C1` (configuration not stated), the displacement was 0.5% (inactive).
Then `Cc1c(C#N)c2nc3ccccc3n2c(=O)/c1=C/c1sc2ccccc2c1O`, with 2.1% (inactive); and `COc1ccc(C(=O)Nc2ccc(S(=O)(=O)NC(C)=O)cc2)cc1[N+](=O)[O-]`, with 3.6% (inactive).
Consider `O=C1C(=Cc2ccc(I)o2)C(=O)c2ccccc21`, for which the displacement is 10.7% (inactive).
Regarding `CCCn1c(=N)n(CC(=O)C(C)(C)C)c2ccccc21`, the displacement is 7.1% (inactive).
As for `Cc1ccc(N2C(=O)c3ccc(C(=O)O)cc3C2=O)c(C)c1`, the displacement was 0.7% (inactive).
In the case of `O=C(COc1ccc([N+](=O)[O-])cc1)Nc1cccc(Cl)c1Cl`, the displacement is 2.1% (inactive).
On to `Cc1ccc(-c2ccccc2)n1-c1ccc(O)c(C(=O)O)c1`, for which the displacement was 4.2% (inactive).
As for `Cc1c(NC(=O)c2ccccc2[N+](=O)[O-])cccc1-c1nc2cc(Cl)ccc2o1`, the displacement is 60.1% (active).
For `C=CCN1C(=O)/C(=C\c2ccc(OCc3ccccc3Cl)cc2)SC1=S`, the displacement was 56.5% (active).
Then `O=C(c1coc(=O)c(Br)c1)N1CCOCC1`, with 7.3% (inactive).
For `Cc1ccc(/C(N)=N/OC(=O)c2ccc(Br)cc2)cc1`, the displacement is 1.1% (inactive).
In the case of `O=C1NC(=O)N(c2ccc(Cl)cc2)C(=O)/C1=C/c1ccc(I)o1`, the displacement is 15.2% (inactive).
Regarding `O=C(CCc1ccccc1)Oc1ccc(Cl)cc1`, the displacement is 0.9% (inactive).
As to `O=C1c2cccc3cccc(c23)C(=O)N1c1ccc2c(c1)OCO2`, the displacement was -2.6% (inactive).
For `C/C(=N\NC(=O)c1cc(-c2cccc([N+](=O)[O-])c2)n[nH]1)c1ccccc1O`, the displacement was -0.9% (inactive).
Take `O=C(O)CCCCCN1C(=O)/C(=C2/C(=O)N(CC(=O)O)c3ccccc32)SC1=S`: the displacement is 5.6% (inactive).
Regarding `CCOc1ccc(C(=O)Nc2ccc(NC(=O)c3ccccc3Cl)cc2)cc1Br`, the displacement is -4.2% (inactive).
Consider `CC(C)c1c(O)nc(SCC(=O)Nc2ccc3c(c2)CCC3)[nH]c1=O`, for which the displacement is 1.5% (inactive).
For the molecule `O=C(O)C1Nc2c(cccc2[N+](=O)[O-])C2C=CCC12` (configuration not stated), the displacement is 76.9% (active).
Then `Cc1ccc2c(c1)C1C=CCC1C(C(=O)O)N2` (configuration not stated), with 38.6% (inactive); and `O=C(Nc1ccc(N2CCOCC2)cc1)Nc1ccc2nc(-c3ccco3)c(-c3ccco3)nc2c1`, with 1.1% (inactive).
Then `O=C(N/N=C/c1ccccc1OCc1ccccc1)c1ccccc1O`, with 6% (inactive).
Regarding `O=C1NN(c2ccc(Cl)cc2)C(=O)/C1=C\c1ccc(-c2cccc(C(=O)O)c2)o1`, the displacement was 16.5% (inactive).
Then `Cc1ccc(C(=O)O)cc1-n1c(C)ccc1C`, with 67.8% (active); and `Cc1cc(C)c(C(=O)CSc2n[nH]c(=O)n2C2CC2)cc1C`, with 0.8% (inactive).
As for `O=C(O)c1cccc(N2C(=O)c3ccc(Br)cc3C2=O)c1`, the displacement is -5.6% (inactive).
As to `CCOc1cccc(=[O+]CC)c2c(C)oc(C)c12`, the displacement is 80.7% (active).
Turning to `Cc1ccc(-c2cc(C(=O)N/N=C/c3ccc([N+](=O)[O-])cc3)[nH]n2)cc1`, the displacement was 1.8% (inactive).
Turning to `Cc1ccc(N2C(=O)NC(=O)/C(=C\c3ccc(I)o3)C2=O)cc1`, the displacement is 6.1% (inactive).
As to `O=C(O)CCN1C(=O)/C(=C2\C(=O)N(Cc3ccccc3Cl)c3ccccc32)SC1=S`, the displacement was 53.2% (active).
For the molecule `O=C1CC(c2ccccc2)c2ccc(O)cc2O1` (configuration not stated), the displacement was 2.6% (inactive).
Then `O=C1S/C(=C\c2cccs2)C(=O)N1c1cccc(Cl)c1`, with -1.3% (inactive).
Take `O=C(O)CCN1C(=O)/C(=C/c2ccc(-c3ccc([N+](=O)[O-])cc3)o2)SC1=S`: the displacement is 1.7% (inactive).
As for `Cc1cccc(C(NC(N)=O)c2ccccc2)c1` (configuration not stated), the displacement is 0.4% (inactive).
Regarding `COc1cc(C(=O)NC2CC3CCCC(C2)N3CC(=O)Nc2ccccc2)cc(OC)c1OC` (configuration not stated), the displacement was 2% (inactive).
For `COc1ccc(Cn2c3nc4ccccc4nc3c3c(=O)n(Cc4ccco4)c(C)nc32)cc1` the value was 2.5% (inactive); for `COc1ccccc1N1C(=O)C(=Cc2cccn2C)C(=O)NC1=S`, 69.9% (active).
`O=C(Cn1nc(C(=O)O)c2ccccc2c1=O)NCC1CCCO1` (configuration not stated): the displacement is -0.7% (inactive).
For the molecule `COc1ccc(N2C(=O)C3C(C2=O)N2CCCN2C3c2ccc(Cl)cc2)cc1` (configuration not stated), the displacement was 2.3% (inactive).
Take `Cn1c(O)c(/C=C2/C=CC=N2)c(=O)n(-c2ccccc2)c1=S`: the displacement is 53% (active).
Consider `O=C(c1ccc(N2CCN(C(=O)c3ccccc3)CC2)cc1)c1cccc(F)c1`, for which the displacement was -1.2% (inactive).
Turning to `Cc1ccc(N=C2NC(=O)/C(=C/c3ccc(O)c([N+](=O)[O-])c3)S2)cc1Cl`, the displacement was 66.9% (active).
Then `O=C(O)CCCCCN1C(=O)/C(=C/c2cccc(F)c2)SC1=S`, with -1.8% (inactive); and `COc1ccc(OC)c(NC(=S)NC(NC(=O)Cc2ccccc2)C(Cl)(Cl)Cl)c1` (configuration not stated), with -6.4% (inactive).
Take `O=C1N=c2ccccc2=C1c1sc(=Nc2ccccc2)n(-c2ccccc2)c1O`: the displacement is 5.2% (inactive).
On to `O=C1NC(=S)N(c2ccccc2F)C(=O)/C1=C/c1ccc(OCc2cccc(C(=O)O)c2)cc1`, for which the displacement is 51.5% (active).
For the molecule `COc1ccc2c(c1)C1C=CCC1C(C(=O)O)N2` (configuration not stated), the displacement was 31.6% (inactive).
As to `Cn1cccc1/C=C1/C(=O)NC(=S)N(c2cccc(Cl)c2)C1=O`, the displacement was 37.8% (inactive).
Then `O=[N+]([O-])c1cc(-c2nnc(-c3ccc(Br)o3)o2)cc([N+](=O)[O-])c1`, with 0.4% (inactive); and `Brc1ccc(/C=N/c2ncn[nH]2)cc1`, with 3.3% (inactive); and `CC(C)OC(=O)c1c(NC(=O)c2cccnc2)sc2c1CCCCC2`, with 80.1% (active).
Then `COc1ccc(NC(=O)Cn2nc(C)c3ccccc3c2=O)cc1`, with -1% (inactive); and `Nc1nnn(Cc2ccccc2)n1`, with -0.8% (inactive); and `Cc1ccc(-c2ccccc2)n1-c1ccc(C(=O)O)cc1`, with -1.6% (inactive).
For `CC(=NCCCn1ccnc1)c1c(-c2ccccc2)[nH]n(-c2nc3ccccc3s2)c1=O`, the displacement was 0.5% (inactive).
As to `CCOc1cc(CNn2cnnc2)cc(Br)c1OCC(=O)NC1CCCCC1`, the displacement was 5.5% (inactive).
Then `CC1(C)OC(=O)C(=Cc2ccc(-c3ccc(Cl)cc3Cl)o2)C(=O)O1`, with -3.2% (inactive); and `COc1cccc(C(=O)CSc2nnc(COc3cccc4cccnc34)o2)c1`, with 3.7% (inactive).
For `C=CCN1C(=O)/C(=C\c2ccc(I)o2)C(=O)NC1=S`, the displacement was 0.9% (inactive).
On to `Cc1cc(C)c(NC(=O)c2c(-c3ccccc3)noc2C)c(C)c1`, for which the displacement is 1.9% (inactive).
For the molecule `O=C(NC1CC1)C1CCCN(C(=O)Nc2ccc(F)cc2)C1` (configuration not stated), the displacement was -7.5% (inactive).
With `CC1(C)C2CCC1(C)C(NC(=O)C1CC3c4ccccc4C1c1ccccc13)C2` (configuration not stated), the displacement was 1.1% (inactive).
On to `O=C(Cn1ncc2c1-c1ccccc1OC2)Nc1nc2ccccc2s1`, for which the displacement is 0% (inactive).
Turning to `Cc1ccc(-c2cc(C(=O)N/N=C/c3cccc([N+](=O)[O-])c3)[nH]n2)cc1`, the displacement was 78.2% (active).
Consider `COc1ccccc1NC1=NC2(CCCCC2)N=C(N)N1`, for which the displacement is 97.6% (active).
As for `O=c1c2ccccc2nnn1CSc1nnc(-c2cccc(S(=O)(=O)N3CCCCC3)c2)o1`, the displacement was -0.1% (inactive).
For the molecule `CN(C)c1ccc(/C=C2\NC(=O)c3ccccc3C2=O)cc1`, the displacement was 2.7% (inactive).
Turning to `CCc1ccccc1NC(=O)CN(c1ccc(OC)c(Cl)c1)S(C)(=O)=O`, the displacement was -3.3% (inactive).
For `O=C(NCCc1ccccc1)c1cnc2sccn2c1=O` the value was -1.6% (inactive); for `CCOC(=O)c1c(C)nc(C)nc1NC(=O)c1ccccc1`, 85.3% (active).
Consider `Cn1c(CN2CCCCC2)nc2cc(NC(=O)c3ccccc3)ccc21`, for which the displacement was 1.9% (inactive).
With `CCn1c2ccccc2c2cc(CN3CCN(C(=O)CC(C)C)CC3)ccc21`, the displacement is -0.3% (inactive).
Regarding `CCOc1cccc(=O)c2c(C)oc(C)c12`, the displacement is 28% (inactive) and 19.3% (inactive).
Regarding `Cc1nn(-c2ccc(F)cc2)c(C)c1NS(=O)(=O)c1ccc(Cl)cc1`, the displacement is 1% (inactive).
For `CC(=O)c1ccc(-n2c(C)ccc2C)cc1` the value was 6.4% (inactive).
With `COc1cccc2c1NC(C(=O)O)C1CC=CC21` (configuration not stated), the displacement was 47.8% (inactive).
Turning to `N#Cc1c2c(c(NCCCN3CCOCC3)n3c1nc1ccccc13)CCC2`, the displacement was 3.4% (inactive).
`CCOC(=O)C(=O)Nc1ccc(C(N)=O)cc1`: the displacement is -0.8% (inactive).
For `Cc1c(C#N)c2nc3ccccc3n2c(=O)/c1=C\c1c(O)n(-c2ccc(Br)cc2)[nH]c1=O` the value was 24.7% (inactive).
For the molecule `O=C(O)c1cccc(N2C(=O)CCC2=O)c1`, the displacement is 3.8% (inactive).
With `CCOC(=O)c1c(C)nc(-c2ccccc2)nc1NC(=O)c1ccccc1`, the displacement is -1.8% (inactive).
As to `COc1ccc(OC)c(C=NN2CCN(Cc3ccccc3Cl)CC2)c1`, the displacement was -1.8% (inactive).
With `O=C(O)C1Nc2c(O)cccc2C2C=CCC12` (configuration not stated), the displacement was 16.1% (inactive).
For `COc1ccc(Cn2c(C)nc3c(c2=O)c2nc4ccccc4nc2n3Cc2ccco2)cc1`, the displacement is 69.5% (active).
With `CCCN1C(=O)/C(=C2\SC(=S)N(CCC(=O)O)C2=O)c2ccccc21`, the displacement is -0.7% (inactive).
Regarding `O=C1C2CC=C(c3ccccc3)CC2C(=O)N1c1ccc(Br)cc1` (configuration not stated), the displacement is 60.4% (active).
Regarding `Cc1ccc(N2C(=O)C3CC=C(c4ccccc4)CC3C2=O)cc1` (configuration not stated), the displacement is -0.4% (inactive).
As to `Nc1cc(S(=O)(=O)O)cc2cccc(S(=O)(=O)O)c12`, the displacement is 4.7% (inactive).
Turning to `O=C(Nc1ccccc1)c1ccccc1C(=O)N1CCCCC1`, the displacement was 4.4% (inactive).
Regarding `O=C(NN1CCOCC1)c1cc2ccccc2oc1=O`, the displacement is 1.1% (inactive).
For `Cc1ccc(C)n1-c1ccccc1C(=O)O` the value was 92.7% (active).
